Paper PMC5540273 (PLoS ONE, 2017)

Tests used:
Conditions in all cases: concentration: 1 μM, replicates: in singlicate; n = 1
ERN1 = system: ERN1
FER = system: FER
FES = system: FES
FGFR1 = system: FGFR1
FGFR2 = system: FGFR2
FGFR3 = system: FGFR3
FGFR4 = system: FGFR4
FGR = system: FGR
FLT1 = system: FLT1
FAK = system: T1, FAK
T1 construct: gene PTK2
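Further: KINOMEscan kinase panel screen.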

Row | SMILES | %Inh (ERN1) | %Inh (FER) | %Inh (FES) | %Inh (FGFR1) | %Inh (FGFR2) | %Inh (FGFR3) | %Inh (FGFR4) | %Inh (FGR) | %Inh (FLT1) | %Inh (FAK)
1 | CN1c2ccc(CNc3ccc(F)cc3)cc2-c2c(cnn2C)S1(=O)=O | 0% | 25% | 0% | 0% | 0% | 0% | 9% | 0% | 0% | –
2 | COc1ccc(S(=O)(=O)NC2CCN(c3cc(C)nc(Nc4cccc(C#N)c4)n3)CC2)cc1.O=C(O)C(F)(F)F [GSK1653539] | 4% | 23% | 12% | 0% | 0% | 21% | 0% | 33% | 12% | 0%
3 | Cn1ccc2ncnc(Oc3ccc(NC(=O)Nc4ccncc4)c(Cl)c3)c21 | 0% | 0% | 0% | 0% | 0% | 0% | 0% | 5% | 0% | 0%
4 | COC(=O)Nc1nc2cc(Oc3ccc(NC(=O)Nc4cc(F)ccc4F)cc3)ccc2[nH]1.Cl [GW701424] | 0% | 0% | 0% | 0% | 0% | 19% | 6% | 9% | 99% | 0%
5 | CCc1ccnc(/C=C/c2n[nH]c3cc(Sc4ccccc4C(=O)NC)ccc23)c1 | 0% | 0% | 0% | 84% | 87% | 83% | 11% | 86% | 100% | 14%
6 | COc1ccc(Nc2nccc(N3CCC(NC(=O)Nc4cc(C)ccc4C)C3)n2)cc1 (stereo not drawn) [GSK1379741] | 0% | 0% | 0% | 0% | 0% | 0% | 0% | 5% | 16% | 0%
7 | O=c1cc(N2CCOCC2)nc2n(Cc3cccc(Cl)c3Cl)c(C3CC3)nn12 [GSK2358994] | 0% | 3% | 15% | 0% | 1% | 0% | 0% | 9% | 6% | 0%
8 | COCCNC(=O)c1ccc(-c2cc(C(=O)NC3CC3)cc(F)c2C)cc1 [GW868318] | 38% | 1% | 32% | 17% | 3% | 7% | 3% | 32% | 7% | 3%
9 | Cc1ccc(NC(=O)c2ccnc(N3CCN(C)CC3)c2)cc1-c1ccc(C(=O)NCC2CC2)cc1 [GW775604] | 0% | 24% | 0% | 0% | 0% | 0% | 0% | 8% | 0% | 0%
10 | Cc1nnc(-c2ccc(C)c(-c3ccc(C(=O)Nc4ccc(NS(C)(=O)=O)cc4)cc3)c2)o1 [GW702865] | 0% | 4% | 0% | 0% | 0% | 11% | 0% | 24% | 25% | 0%
